Laboratory results from PubChem BioAssay AID1159580 (chemical genetic matrix, 2015).
“And” between values parts separate entries of the source, which are not always exact repeats. Equal values may be shown once. Hit rate of the full screen: of about 5,500 compounds, about 2,000 (36%) were called active. About 18% were inconclusive and are not listed. No stated cut-off is given here; in the data, active means normalized growth mostly below about 0.91 (no sharp cut-off); inconclusive means no clear call, values can overlap the other calls; inactive means mostly above about 0.92. Some of the results follow.

Test: chemical genetic growth profiling, strain panel (AID 1159580);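 further: tested at 20 µM; growth read once vehicle control cultures reached saturation at 30 °C; 1 = growth at the plate median or of vehicle wells; lower values mean less growth of the strain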
Conditions: growth OD

Measured: normalized growth

CN1CCC(=C2c3ccccc3CC(=O)c3sccc32)CC1
inactive: S. cerevisiae deletion strains, locus YKL009W, strain mrt4, active compounds read low 1.02 | S. cerevisiae deletion strains, locus YKL068W, active compounds read low 1.02 | S. cerevisiae deletion strains, locus YKL085W, strain MDH1 (second series), active compounds read low 1.01 | S. cerevisiae deletion strains, locus YKL085W, strain MDH1, active compounds read low 1.01 | S. cerevisiae deletion strains, locus YKL160W, strain elf1, active compounds read low 0.987 | S. cerevisiae deletion strains, locus YKL190W, strain CNB1, active compounds read low 1.01 | S. cerevisiae deletion strains, locus YKR001C, strain vps1, active compounds read low 1.01 | S. cerevisiae deletion strains, locus YKR026C, strain gcn3, active compounds read low 0.981 | S. cerevisiae deletion strains, locus YKR091W, strain srl3, active compounds read low 0.979 | S. cerevisiae deletion strains, locus YLL001W, strain dnm1, active compounds read low 0.935 | S. cerevisiae deletion strains, locus YLL026W, active compounds read low 0.963 | S. cerevisiae deletion strains, locus YLL041C, strain sdh2, active compounds read low 0.986 | S. cerevisiae deletion strains, locus YLR027C, strain aat2, active compounds read low 0.973 | S. cerevisiae deletion strains, locus YLR039C, strain RIC1, active compounds read low 0.996 | S. cerevisiae deletion strains, locus YLR058C, strain SHM2, active compounds read low 1 | S. cerevisiae deletion strains, locus YLR102C, strain apc9, active compounds read low 1.01 | S. cerevisiae deletion strains, locus YLR113W, strain HOG1, active compounds read low 1.02 | S. cerevisiae deletion strains, locus YLR221C, strain rsa3, active compounds read low 1.04 | S. cerevisiae deletion strains, locus YLR258W, strain gsy2, active compounds read low 1.01 | S. cerevisiae deletion strains, locus YLR262C, strain YPT6 (second series), active compounds read low 0.956 | S. cerevisiae deletion strains, locus YLR262C, strain YPT6, active compounds read low 1 | S. cerevisiae deletion strains, locus YLR268W, strain sec22, active compounds read low 1.03 | S. cerevisiae deletion strains, locus YLR320W, strain mms22, active compounds read low 1.02 | S. cerevisiae deletion strains, locus YLR330W, strain CHS5, active compounds read low 1 | S. cerevisiae deletion strains, locus YLR342W, strain FKS1 (second series), active compounds read low 0.991 | S. cerevisiae deletion strains, locus YLR342W, strain FKS1, active compounds read low 0.967 | S. cerevisiae deletion strains, locus YLR357W, strain rsc2, active compounds read low 0.969 | S. cerevisiae deletion strains, locus YLR370C, strain arc18, active compounds read low 0.971 | S. cerevisiae deletion strains, locus YLR371W, strain rom2, active compounds read low 1.01 | S. cerevisiae deletion strains, locus YLR384C, strain iki3, active compounds read low 0.974 | S. cerevisiae deletion strains, locus YLR418C, strain cdc73, active compounds read low 0.976 | S. cerevisiae deletion strains, locus YML016C, strain PPZ1, active compounds read low 1.01 | S. cerevisiae deletion strains, locus YML032C, strain rad52, active compounds read low 1.02 | S. cerevisiae deletion strains, locus YML120C, strain ndi1, active compounds read low 0.965 | S. cerevisiae deletion strains, locus YML124C, strain tub3, active compounds read low 1.01 | S. cerevisiae deletion strains, locus YMR058W, strain fet3, active compounds read low 0.979 | S. cerevisiae deletion strains, locus YMR078C, strain ctf18, active compounds read low 1 | S. cerevisiae deletion strains, locus YMR125W, strain sto1, active compounds read low 0.955 | S. cerevisiae deletion strains, locus YMR129W, active compounds read low 0.981 | S. cerevisiae deletion strains, locus YMR205C, strain PFK2, active compounds read low 0.987 | S. cerevisiae deletion strains, locus YMR223W, strain ubp8, active compounds read low 0.993 | S. cerevisiae deletion strains, locus YMR231W, strain pep5, active compounds read low 0.974 | S. cerevisiae deletion strains, locus YMR263W, strain SAP30, active compounds read low 1.02 | S. cerevisiae deletion strains, locus YMR307W, strain GAS1, active compounds read low 0.971 | S. cerevisiae deletion strains, locus YNL067W, strain RPL9B, active compounds read low 1.02 | S. cerevisiae deletion strains, locus YNL071W, strain lat1, active compounds read low 0.987 | S. cerevisiae deletion strains, locus YNL128W, strain TEP1, active compounds read low 1.01 and 0.992 | S. cerevisiae deletion strains, locus YNL153C, strain GIM3, active compounds read low 1.02 and 0.986 | S. cerevisiae deletion strains, locus YNL175C, strain NOP13, active compounds read low 0.996 | S. cerevisiae deletion strains, locus YNL183C, strain NPR1, active compounds read low 0.991 | S. cerevisiae deletion strains, locus YNL197C, strain WHI3, active compounds read low 0.995 | S. cerevisiae deletion strains, locus YNL209W, strain ssb2, active compounds read low 0.988 | S. cerevisiae deletion strains, locus YNL224C, strain SQS1, active compounds read low 1.02 | S. cerevisiae deletion strains, locus YNL233W, strain BNI4, active compounds read low 1.01 | S. cerevisiae deletion strains, locus YNL248C, strain rpa49, active compounds read low 0.983 | S. cerevisiae deletion strains, locus YNL250W, strain rad50, active compounds read low 1.01 | S. cerevisiae deletion strains, locus YNL271C, strain bni1, active compounds read low 1.02 | S. cerevisiae deletion strains, locus YNL298W, strain CLA4, active compounds read low 1.01 | S. cerevisiae deletion strains, locus YNL307C, strain MCK1, active compounds read low 1 | S. cerevisiae deletion strains, locus YNL322C, strain KRE1 (second series), active compounds read low 0.975 | S. cerevisiae deletion strains, locus YNL322C, strain KRE1, active compounds read low 1.01 and 0.991 | S. cerevisiae deletion strains, locus YNR049C, strain mso1, active compounds read low 0.994 | S. cerevisiae deletion strains, locus YNR052C, strain pop2, active compounds read low 1.01 | S. cerevisiae deletion strains, locus YOL006C, strain TOP1, active compounds read low 1.05 | S. cerevisiae deletion strains, locus YOL012C, strain htz1 1.02 | S. cerevisiae deletion strains, locus YOL147C, strain pex11, active compounds read low 1 | S. cerevisiae deletion strains, locus YOR001W, strain rrp6, active compounds read low 0.95 | S. cerevisiae deletion strains, locus YOR061W, strain CKA2, active compounds read low 1.01 | S. cerevisiae deletion strains, locus YOR069W, strain VPS5, active compounds read low 0.999 | S. cerevisiae deletion strains, locus YOR070C, strain gyp1, active compounds read low 0.999 | S. cerevisiae deletion strains, locus YOR080W, strain dia2, active compounds read low 0.967 | S. cerevisiae deletion strains, locus YOR083W, strain WHI5 (second series), active compounds read low 1.01 | S. cerevisiae deletion strains, locus YOR083W, strain WHI5, active compounds read low 0.962 | S. cerevisiae deletion strains, locus YOR106W, strain vam3, active compounds read low 0.956 | S. cerevisiae deletion strains, locus YOR136W, strain idh2, active compounds read low 1 | S. cerevisiae deletion strains, locus YOR144C, strain elg1, active compounds read low 1 | S. cerevisiae deletion strains, locus YOR184W, strain ser1, active compounds read low 0.989 | S. cerevisiae deletion strains, locus YOR231W, strain MKK1, active compounds read low 1.02 | S. cerevisiae deletion strains, locus YOR265W, strain rbl2, active compounds read low 0.988 | S. cerevisiae deletion strains, locus YOR270C, strain vph1, active compounds read low 0.98 | S. cerevisiae deletion strains, locus YOR290C, strain snf2, active compounds read low 1 | S. cerevisiae deletion strains, locus YOR316C, strain cot1, active compounds read low 1.01 | S. cerevisiae deletion strains, locus YPL051W, strain arl3, active compounds read low 0.991 | S. cerevisiae deletion strains, locus YPL055C, strain LGE1, active compounds read low 1.01 | S. cerevisiae deletion strains, locus YPL078C, strain atp4, active compounds read low 0.923 | S. cerevisiae deletion strains, locus YPL106C, strain sse1, active compounds read low 0.979 | S. cerevisiae deletion strains, locus YPL240C, strain hsp82, active compounds read low 0.99 | S. cerevisiae deletion strains, locus YPL241C, strain CIN2, active compounds read low 1 | S. cerevisiae deletion strains, locus YPL256C, strain CLN2, active compounds read low 1.04 | S. cerevisiae deletion strains, locus YPR119W, strain clb2, active compounds read low 1.01 | S. cerevisiae deletion strains, locus YPR141C, strain kar3, active compounds read low 1.01 | S. cerevisiae deletion strains, locus YPR163C, strain tif3, active compounds read low 1.02 | S. cerevisiae deletion strains, locus YPR167C, strain met16, active compounds read low 1 | S. cerevisiae deletion strains, strain wtn01, active compounds read low 1.01 | S. cerevisiae strains, strain wild type, active compounds read low 1.01
